RORgamma inh – blocks mouse ROR gamma transcriptional activity. P51450. Drosophila S2 Gal4-RORgamma UAS-luciferase reporter, 20 h. Potency, µM (doses to about 53.6 µM), inactives show top-dose activity change, negative = inhibition, hits mostly inhibitors. 310,000 tested, 5.4% active; note: potency is the fitted concentration of half-maximal effect; nearly all actives have a fitted effect of over 60% in size
Target sequence (P51450 whole entry, looked up, the tested form may be a part): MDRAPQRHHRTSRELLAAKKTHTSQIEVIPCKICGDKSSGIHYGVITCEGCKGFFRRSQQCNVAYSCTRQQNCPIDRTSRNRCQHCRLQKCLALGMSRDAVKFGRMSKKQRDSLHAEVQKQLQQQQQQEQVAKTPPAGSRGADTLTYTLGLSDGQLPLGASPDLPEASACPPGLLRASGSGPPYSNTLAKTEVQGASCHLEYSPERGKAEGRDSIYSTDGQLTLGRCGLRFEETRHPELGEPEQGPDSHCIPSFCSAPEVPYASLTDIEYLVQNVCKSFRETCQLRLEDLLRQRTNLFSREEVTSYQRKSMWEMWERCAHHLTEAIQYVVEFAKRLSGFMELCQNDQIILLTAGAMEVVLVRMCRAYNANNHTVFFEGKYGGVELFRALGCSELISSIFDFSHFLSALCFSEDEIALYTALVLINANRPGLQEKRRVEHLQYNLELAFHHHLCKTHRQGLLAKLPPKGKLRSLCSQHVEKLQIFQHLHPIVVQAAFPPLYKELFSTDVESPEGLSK
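Drosophila S2 cells stably expressing Gal4-DBD/mouse RORγ fusion under metallothionein promoter plus UAS-luciferase; compound 1 h, then 700 uM CuSO4 induction for 20 h at ambient temperature; inhibition read as reduced luminescence.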
ELG1 DNA repair – inhibitors of ELG1-dependent DNA repair in HEK293T cells; HEK293T ELG1-luciferase reporter, luminescence, 16 h; DNA damage induced by 5-fluorouridine; Potency, µM (doses to about 46.1 µM), inactives show top-dose activity change, negative = inhibition, hits mostly inhibitors; 330,000 tested, 2.3% active; note: potency is the fitted concentration of half-maximal effect; nearly all actives have a fitted effect of over 55% in size
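Quantitative HTS, concentration-response format. 2,000 cells/well co-treated with 5-fluorouridine and compound, 16 hr in 5% CO2 at 37 °C; ONE-Glo luminescence read after 30 min.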
Gal4-VP16 FLuc – Gal4-VP16 reporter inhibition counter-screen | Drosophila S2 Gal4-VP16 UAS-luciferase, luminescence, 20 h | Potency, µM (series often up to 53.6 µM), for inactives: at the highest dose activity, negative = inhibition, actives largely listed as inhibitors | 310,000 tested, 3.5% active | AID 2546;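 note: Gal4-VP16 expression switched on by copper sulfate through the metallothionein promoter; potency is the fitted concentration of half-maximal effect; nearly all actives have a fitted effect of over 50% in size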
TSHR antag – antagonists of human thyroid stimulating hormone receptor; P16473; activity change, negative = inhibition, % at 11.5 µM; 330,000 tested, 0.2% active; TSHR-expressing cells, TSH-stimulated cAMP HTRF, 2 h; stronger effect = lower value; AID 504810;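 active = activity change below a set negative limit, meaning inhibition stronger than a set level, cut at about -70% in these data; inconclusive = activity change between two set negative limits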
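Freshly harvested TSHR cells receive pin-tooled compound, then EC80 TSH at 4nM final. After 2 hours at 37 deg C, antibody in lysis buffer and cAMP-d2 are added; 30 minutes at ambient temperature precede the HTRF read.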
B2AR arrestin – beta2AR (human) beta-arrestin recruitment activity. P07550. beta-arrestin recruitment to beta2AR, cell-based reporter. Potency, µM (highest dose often 46.1 µM), inactives show at the highest dose activation, most hits filed as activators. 330,000 tested, 0.02% active;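 note: potency is the fitted concentration of half-maximal effect; 0% = DMSO controls and full agonism = EC100 isoproterenol or metaproterenol; nearly all actives have a fitted effect of over 65% in size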
The depositor's hits bear a star; ? = inconclusive; nt = not tested or not shown; [ ] = dose if it differs, or a comment. Hits are enriched below; roughly 7.5% of the tested compounds scored in any of these assays. Unless noted, calls come from the whole dose curve; as a rule, active = well fitted curve in the direction sought with a large enough effect; inconclusive = small, poorly fitted or top-dose-only effect, or another doubt; inactive = no such curve, though single readings can be large; an effect the other way counts as inactive or inconclusive. Unless noted, % is set by controls: 0 for no effect and ±100 for the full control effect.

SMILES	RORgamma inh	ELG1 DNA repair	Gal4-VP16 FLuc	TSHR antag	B2AR arrestin
COc1ccc2c(c1)C(=O)[C@@H](OC(=O)NS(=O)(=O)c1ccc(F)cc1)[C@H](c1ccc(OC)c(Br)c1)O2	-18.6%	nt	7.4%	nt	nt
c1ccc2c(c1)NCCS2	14.1%	?	-3.5%	20.2	-0.8%
CCOc1ccccc1C(=O)N[C@H](C(=O)OCc1cc([N+](=O)[O-])cc2c1OCOC2)C(C)C	18.9%	20.6µM*	-20.2%	1.7	0.0%
S=c1[nH]c(-c2ccccc2)cn1/N=C/c1ccncc1	6.31µM*	-12.6%	-13.8%	-11.4	-0.2%
CC(C)(C)NC(=O)CSc1nc2ccc(NC(=O)CSc3nnc(N)s3)cc2s1	25.8%	16.4µM*	?	-18.6	0.3%
CC(=O)OCC(=O)[C@@]12OC3(CCCC3)OC1CC1C3CCC4=CC(=O)C=C[C@@]4(C)[C@]3(F)C(O)C[C@]12C (some centres undefined)	3.55µM*	nt	-11.4%	nt	nt
Cc1c(C(=O)NN)[nH]c2ccc([N+](=O)[O-])cc12	11.2µM*	-3.2%	?	-13.0	-0.2%
CCC(=O)Nc1c(C)cc(C)cc1Cl	-2.9%	5.6%	-25.3%	16.8	0.3%
Cc1cccc(C(=O)Nc2nnc(C3=COCCO3)o2)c1	0.501µM*	-0.9%	1µM*	18.8	0.8%
O=S(=O)(CCSc1ccccn1)c1nc2ccccc2s1	12.6µM*	5.3%	?	4.8	0.0%
COC(=O)/C=C/C1c2ccccc2C(OC)C1C (centres undefined)	25.1%[10 µM]	nt	-2.6%[10 µM]	nt	nt
COc1cccc(N(C)C(=S)Oc2ccc3c(c2)CCCC3)n1	-3.2%[10 µM]	nt	?	nt	nt
O=C1CCCC(=O)N1c1ccc(O)cc1	1.9%	10.5%	3.8%	23.4	-0.2%
CCC(C)c1ccc(NC(=S)NCc2cccnc2)cc1 (centres undefined)	?	1.1%	22.4µM*	8.2	0.1%
Cc1nnsc1C(=O)NNC(=O)c1cccc2ccccc12	-31.6%	6.6%	-2.2%	-4.3	-0.7%
O=c1c(-c2ccccc2)c(O)c2ccccc2n1-c1ccccc1	-3.0%	-13.5%	-8.5%	-0.2	-1.1%
Cc1ccc(-c2nc(CNC(=O)c3cc(C)on3)cs2)cc1	nt	-16.8%	nt	-1.7	0.1%
O=S(=O)(Nc1ccc(Cl)nn1)c1ccccc1	-4.3%	-0.6%	5.1%	-8.5	0.0%
Cc1cccc(-c2nnc(SCC#N)n2Cc2ccccc2)c1	1.8%	-6.8%	-4.0%	-3.6	0.1%
CCOc1ccccc1NC(=O)c1nc[nH]c1C(=O)Nc1ccccc1OCC	2µM*	-1.6%	3.98µM*	5.2	-0.1%
COc1ccc(CNc2ccnc(-c3ccccc3C(F)(F)F)n2)c(OC)c1	19.0%	nt	-0.9%	nt	nt
O=C(Nc1ccc(S(=O)(=O)N2CCCC2)cc1)c1ccc(Cl)nc1	nt	?	nt	-6.7	-0.4%
CCOC(=O)C1=C(C)c2ccccc2N(S(=O)(=O)C(F)(F)F)C1C(=O)OCC (centres undefined)	15.5%	2.9%	2.6%	-24.3	-0.8%
Cc1ccc(-c2nn3c(C)nnc3s2)cc1NC(=O)CSc1ccc(Cl)cc1	0.0%	20.6µM*	?	-11.4	-1.8%
Cc1cccc(Oc2nc(CN3CCOCC3)nc3sc4c(c23)CCCC4)c1	11.2µM*	?	?	23.0	-0.9%
SMILES	RORgamma inh	ELG1 DNA repair	Gal4-VP16 FLuc	TSHR antag	B2AR arrestin
Oc1ccccc1C(Nc1nccs1)c1ccc2cccnc2c1O (centres undefined)	?	3.66µM*	5.01µM*	-4.6	?
COc1ccc2c(c1)C(=O)N1[C@H]3c4cc(Br)ccc4OC[C@@H]3[C@H](c3ccccc3)[C@]1(C)C(=O)N2	nt	?	nt	-18.1	-0.9%
CC1=NN(C(=O)CCc2ccc3c(c2)OCO3)C(O)(C(F)(F)F)C1 (centres undefined)	4.47µM*	-5.3%	2.24µM*	-6.4	-0.1%
CC(C)(C)C(=O)Nc1ccc(N2CCN(c3ccc(C(F)(F)F)cn3)CC2)nc1	?	9.2µM*	-8.4%	-0.5	3.8%
COc1ccc(S(=O)(=O)Nc2cc(SCC(=O)O)c(O)c3ccccc23)cc1	?	16.4µM*	-20.7%	3.0	-0.2%
O=C(CSc1nc2cc(C(=O)O)ccc2c(=O)n1-c1ccc(F)cc1)Nc1ccc(F)c(F)c1F	29.1%	-4.3%	-21.0%	-2.9	0.5%
CN(C)C(=O)CSc1nnc(-c2ccncc2)n1Cc1ccco1	19.7%	5.4%	-14.1%	-23.1	-0.3%
COc1ccc(C(=O)Nc2ccc(Cl)c(S(=O)(=O)N3CCOCC3)c2)cc1	nt	9.2µM*	nt	-45.0	-0.6%
Cc1ccc(NC(=O)CN2CCc3cc4c(cc3C2C)OCCCO4)cc1 (centres undefined)	28.5%	18.3µM*	0.0%	7.0	0.1%
COc1ccccc1NC(=O)c1cc(S(=O)(=O)NCc2ccccc2)ccc1F	?	16.4µM*	-9.0%	7.2	-0.4%
CCN(CC)CCNC(=O)c1ccc(NS(C)(=O)=O)cc1	nt	nt	nt	-5.8	nt
O=C(N/N=C/c1cc([N+](=O)[O-])c(N2CCOCC2)cc1N1CCOCC1)c1cccnc1	0.9%	-13.2%	-1.2%	-8.0	0.2%
CCc1ccc(C2CC(c3ccccc3)Nc3nc(N)nn32)cc1 (centres undefined)	-14.8%	-8.4%	-12.2%	4.8	5.6%
CNC(=O)c1[nH]cnc1C(=O)Nc1ccc(Cl)cc1	3.98µM*	?	7.08µM*	-0.6	-0.8%
CCOC(=O)C(=CNc1ccc(-c2ccco2)c(Cl)c1)C(=O)OCC	18.0%	?	-9.0%	-30.9	-0.1%
Cc1ccccc1OCCCn1c(=O)sc2ccccc21	2.82µM*	?	10µM*	-3.1	0.0%
CN1CCN(C(c2ccc(Cl)cc2)c2cc(Cl)c3cccnc3c2O)CC1 (centres undefined)	3.16µM*	20.6%	1.41µM*	1.9	3.6%
O=[N+]([O-])c1cccc(-c2nc(-c3ccccn3)no2)c1	11.2µM*	?	?	-1.5	-0.1%
COC(=O)c1ccccc1NC(=S)NC(=O)c1ccc(C)cc1	15.8µM*	1.5%	?	31.4	-1.9%
CC(C)C1S/C(=N/N=C/c2ccco2)NC1=O (centres undefined)	0.199µM*	21.8%	3.16µM*	17.9	-0.3%
Cc1ccc(C2=NOC(=O)/C2=C\C=C\c2ccccc2)cc1	14.1µM*	?	?	-15.1	0.3%
CCCCN(C)C(=O)Cn1cnc2sc(C)c(S(=O)(=O)N3CCN(c4ccccc4OC)CC3)c2c1=O	11.8%	5.17µM*	3.4%	-1.5	0.1%
Cc1ccc2c(c1)cc(CN(Cc1ccc3c(c1)OCO3)C(=O)c1cnccn1)c1nnnn12	-8.5%	-24.8%	-1.6%	-3.3	0.1%
CCCCNC(=S)N/N=C/c1sccc1C	1.12µM*	1.4%	-29.6%	6.4	0.4%

Screens (PubChem)
